From PubChem BioAssay (NCATS)
Values joined by “and” are separate entries in the source; they are usually repeats but may differ in a detail not shown here. Equal values may be shown once. Records with an inconclusive call do not appear. Active and inactive are the calls of the source. Unless noted, the call rests on the fitted dose curve; in most records, active means well fitted curve in the direction sought with a large enough effect; inconclusive means small, poorly fitted or top-dose-only effect, or another doubt; inactive means no such curve, though single readings can be large; an effect the other way counts as inactive or inconclusive.

What was measured:
[1] = Cell Viability - LYMP2-001 (AID 921);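 further: series mostly up to about 92 µM; cells exposed to compound for 24 h at 37 °C; 0% = DMSO only and full inhibition = tetraoctylammonium bromide control wells; nearly all actives have a fitted effect of over 70% in size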
Method in brief: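 Steps: seed 2500 lymphoblastoid cells/well; 5 hr, 37 C; add compound; 24 hr, 37 C; CellTiter-Glo reagent, 30 min room temperature; read luminescence. Concentration-response modeled by Hill equation for AC50.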

[2] = MultiTox-Fluor Cytotoxicity Assay - LYMP1-002 - Dead Cells (AID 960);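 further: 0% = DMSO and 100% = tetraoctylammonium bromide; nearly all actives have a fitted effect of over 60% in size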
Method in brief: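 Concentration-dependent increases in membrane-leaked protease activity are quantified in LYMP1-002 cells after 16 hr treatment; values are normalized against DMSO and tetraoctylammonium bromide (15 uM) controls and AC50 derived by Hill modeling.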

[3] = Cell Viability - LYMP2-009 (AID 968);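 further: series mostly up to about 92 µM; cells exposed to compound for 24 h at 37 °C; 0% = DMSO alone and the full-kill end = tetraoctylammonium bromide at 92 µM; nearly all actives have a fitted effect of over 55% in size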
[4] = Cell Viability - LYMP2-021 (AID 974);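 further: compound exposure lasts 24 hours at 37 °C; on the % scale 0 is the no-effect control and ±100 the full control effect; nearly all actives have a fitted effect of over 55% in size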
Method in brief: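 In qHTS format, compounds are tested against 2500 lymphoblastoid cells per well for 24 h; viable cell number is inferred from ATP-driven luciferase light, and Hill-equation fitting yields AC50 values.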

[5] = Cell Viability - LYMP2-010 (AID 981);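 further: cells exposed to compound for 24 hours at 37 °C; on the % scale 0 is the no-effect control and ±100 the full control effect; nearly all actives have a fitted effect of over 55% in size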
Method in brief: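 This 24 hr viability screen uses LYMP2-010 lymphoblastoid cells, quantifies ATP via luciferase luminescence, and derives AC50 from Hill fits of qHTS concentration-response data.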

[6] = Cell Viability - LYMP2-012 (AID 982);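 further: cellular ATP by luciferase luminescence where a drop means cytotoxicity; cells exposed to compound for one day before reading; 0% = DMSO only and full loss = 92 µM tetraoctylammonium bromide; nearly all actives have a fitted effect of over 55% in size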
[7] = Cell Viability - LYMP2-016 (AID 984)
Method in brief: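 Cells were seeded at 2500 per well and rested 5 hr before a 24 hr compound exposure at 37 C. Viability was then gauged as cellular ATP by luciferase luminescence, with AC50 values fitted to the Hill equation.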

[8] = Cell Viability - LYMP2-024 (AID 988);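 further: plate controls were DMSO only for no effect and 92 µM tetraoctylammonium bromide for full effect; nearly all actives have a fitted effect of over 60% in size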
Method in brief: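 Cells at 2500 per well received compound for 24 hr after a 5 hr settling period. Viability was scored by CellTiter-Glo luminescence, with AC50 from Hill fits.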

[9] = target: Estrogen receptor (Homo sapiens) (UniProt P03372); assay: qHTS assay for small molecule antagonists of estrogen receptor alpha signaling (AID 588513; active means well fitted curve in the direction sought with a large enough effect in the signal ratio, with a control signal flat, not every such curve was filed as active; the % refers to the signal ratio; further: on the % scale 0 is the no-effect control and ±100 the full control effect)
Estrogen receptor (Homo sapiens), sequence (P03372 whole entry, looked up): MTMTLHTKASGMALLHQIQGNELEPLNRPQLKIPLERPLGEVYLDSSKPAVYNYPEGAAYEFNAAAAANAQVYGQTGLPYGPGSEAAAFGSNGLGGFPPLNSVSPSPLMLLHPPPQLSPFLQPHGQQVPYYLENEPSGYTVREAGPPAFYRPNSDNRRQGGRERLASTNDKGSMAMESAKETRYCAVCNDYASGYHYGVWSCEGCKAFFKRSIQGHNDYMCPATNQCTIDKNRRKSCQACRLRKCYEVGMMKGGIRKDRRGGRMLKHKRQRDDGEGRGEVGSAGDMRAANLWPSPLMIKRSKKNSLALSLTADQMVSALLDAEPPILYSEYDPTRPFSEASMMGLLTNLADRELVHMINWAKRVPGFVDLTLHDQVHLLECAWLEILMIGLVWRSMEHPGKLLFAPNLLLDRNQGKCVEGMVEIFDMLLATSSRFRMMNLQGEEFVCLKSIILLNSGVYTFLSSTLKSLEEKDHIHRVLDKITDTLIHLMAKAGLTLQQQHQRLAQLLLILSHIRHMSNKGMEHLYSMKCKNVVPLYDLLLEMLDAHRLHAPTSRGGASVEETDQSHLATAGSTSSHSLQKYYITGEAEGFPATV
Method in brief: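 Fluorescence from CCF4 substrate after 2 h at room temperature gave reporter activity; cells had been exposed to compound and 0.5nM 17-beta-estradiol for 18 h at 37 C. Hill-equation fitting yielded IC50 and maximal response.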

[10] = target: Estrogen receptor (Homo sapiens) (UniProt P03372); assay: qHTS assay for small molecule agonists of estrogen receptor alpha signaling (AID 588514; calls by dose curve; further: nearly all actives have a fitted effect of over 70% in size; further: potency means the concentration at half of the fitted maximal effect;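 on activation: 0% = vehicle only and 100% = reference agonist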)
Method in brief: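 Fluorescence from CCF4 cleavage reports ER-alpha-driven beta-lactamase expression in HEK 293 cells treated 18 hrs at 37 C. Data normalized to 17-beta-estradiol (20 nM) and DMSO, fitted to Hill equation.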

[11] = target: Peroxisome proliferator-activated receptor delta (Homo sapiens) (UniProt Q03181); assay: qHTS assay for small molecule agonists of peroxisome proliferator-activated receptor delta signaling (AID 588534; calls by dose curve;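 further: 0% = DMSO basal wells and 100% = positive control agonist at 10 µM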)
Peroxisome proliferator-activated receptor delta (Homo sapiens), sequence (Q03181 whole entry, looked up): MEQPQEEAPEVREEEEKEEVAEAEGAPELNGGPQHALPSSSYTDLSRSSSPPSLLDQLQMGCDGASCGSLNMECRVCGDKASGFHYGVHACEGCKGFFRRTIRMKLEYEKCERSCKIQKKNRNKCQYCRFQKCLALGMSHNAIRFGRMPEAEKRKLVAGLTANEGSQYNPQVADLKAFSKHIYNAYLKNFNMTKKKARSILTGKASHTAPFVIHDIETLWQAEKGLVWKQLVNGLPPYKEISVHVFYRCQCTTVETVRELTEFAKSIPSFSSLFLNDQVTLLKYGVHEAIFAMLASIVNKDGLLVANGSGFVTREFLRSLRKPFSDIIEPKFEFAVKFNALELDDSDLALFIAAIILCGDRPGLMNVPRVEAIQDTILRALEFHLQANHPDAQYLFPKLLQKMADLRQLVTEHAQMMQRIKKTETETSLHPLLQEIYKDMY
Method in brief: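 EC50 and efficacy values derive from Hill fits of a concentration series in a beta-lactamase reporter cell assay. Exposure is 18 hrs at 37 C, with CCF4 fluorescence as the readout.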

[12] = target: Peroxisome proliferator-activated receptor gamma (Homo sapiens) (UniProt P37231); assay: qHTS assay for small molecule agonists of peroxisome proliferator-activated receptor gamma signaling (AID 588536; active means well fitted curve in the direction sought with a large enough effect in the signal ratio, with a control signal flat, not every such curve was filed as active; the % refers to the signal ratio;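 further: 0% = DMSO basal wells and 100% = rosiglitazone at 2 µM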)
Peroxisome proliferator-activated receptor gamma (Homo sapiens), sequence (P37231 whole entry, looked up): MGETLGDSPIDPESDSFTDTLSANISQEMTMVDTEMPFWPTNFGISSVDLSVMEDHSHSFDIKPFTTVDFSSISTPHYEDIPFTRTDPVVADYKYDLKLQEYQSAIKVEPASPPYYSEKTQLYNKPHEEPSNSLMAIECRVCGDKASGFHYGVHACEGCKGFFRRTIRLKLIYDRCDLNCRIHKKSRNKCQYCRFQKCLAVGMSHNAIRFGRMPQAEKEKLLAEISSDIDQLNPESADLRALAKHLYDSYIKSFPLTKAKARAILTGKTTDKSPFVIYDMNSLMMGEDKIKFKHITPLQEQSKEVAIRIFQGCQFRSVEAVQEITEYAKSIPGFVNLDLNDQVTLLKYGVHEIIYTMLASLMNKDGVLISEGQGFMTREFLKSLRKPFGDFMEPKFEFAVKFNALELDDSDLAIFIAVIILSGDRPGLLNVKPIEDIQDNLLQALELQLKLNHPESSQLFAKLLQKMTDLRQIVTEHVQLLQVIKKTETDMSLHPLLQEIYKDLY
Method in brief: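 Cells were plated and held 6–6.5 h at 37 C, then compounds were added as a titration series. After a further 16 h, CCF4 dye was loaded for 2 h at room temperature and emission at 460/530 nm recorded.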

[13] = target: Retinoic acid receptor RXR-alpha (Homo sapiens) (UniProt P19793); assay: qHTS assay for small molecule agonists of retinoid X receptor alpha signaling (AID 588544; calls by dose curve;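 further: 0% = DMSO basal wells and 100% = reference agonist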)
Retinoic acid receptor RXR-alpha (Homo sapiens), sequence (P19793 whole entry, looked up): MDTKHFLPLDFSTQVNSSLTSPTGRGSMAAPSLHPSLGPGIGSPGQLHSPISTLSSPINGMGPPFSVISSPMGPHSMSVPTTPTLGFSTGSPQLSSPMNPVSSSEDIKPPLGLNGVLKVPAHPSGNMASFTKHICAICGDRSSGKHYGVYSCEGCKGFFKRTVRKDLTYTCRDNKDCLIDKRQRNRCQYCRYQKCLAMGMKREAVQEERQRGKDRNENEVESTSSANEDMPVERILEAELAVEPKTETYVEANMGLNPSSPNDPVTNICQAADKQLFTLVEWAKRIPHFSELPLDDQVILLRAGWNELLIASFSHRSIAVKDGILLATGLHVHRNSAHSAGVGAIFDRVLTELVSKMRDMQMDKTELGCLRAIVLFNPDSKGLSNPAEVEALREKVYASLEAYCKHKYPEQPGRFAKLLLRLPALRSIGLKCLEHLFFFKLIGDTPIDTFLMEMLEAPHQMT

[14] = target: Thyroid hormone receptor beta (Homo sapiens) (UniProt P10828); assay: qHTS assay for small molecule agonists of thyroid hormone receptor beta signaling (AID 588545; calls by dose curve;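 further: 0% = DMSO only and 100% = 10 nM T3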)
Thyroid hormone receptor beta (Homo sapiens), sequence (P10828 whole entry, looked up): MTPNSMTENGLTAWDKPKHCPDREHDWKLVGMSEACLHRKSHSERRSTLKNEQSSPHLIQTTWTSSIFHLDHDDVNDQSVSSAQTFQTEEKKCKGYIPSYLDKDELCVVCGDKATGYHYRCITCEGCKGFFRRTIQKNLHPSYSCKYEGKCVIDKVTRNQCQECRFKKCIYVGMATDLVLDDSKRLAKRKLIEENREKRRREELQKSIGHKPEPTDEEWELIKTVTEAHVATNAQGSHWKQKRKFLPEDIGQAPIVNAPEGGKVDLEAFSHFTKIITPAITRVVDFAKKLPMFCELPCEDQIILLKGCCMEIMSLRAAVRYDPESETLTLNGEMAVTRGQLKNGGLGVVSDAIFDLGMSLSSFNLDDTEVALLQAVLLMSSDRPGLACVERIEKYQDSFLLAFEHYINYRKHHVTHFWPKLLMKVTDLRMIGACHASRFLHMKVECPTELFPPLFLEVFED
Method in brief: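 TR-UAS-bla-GripTite HEK 293 cells in medium with 2% charcoal/dextran FBS, 0.1 mM NEAA and 1 mM sodium pyruvate were treated with titrated compounds for 18 hrs at 37 C. Beta-lactamase reporter was read with CCF4 dye (ex 405, em 460/530 nm); EC50 from Hill fits.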

[15] = qHTS assay for small molecule antagonists of retinoid X receptor alpha signaling (AID 588546); conditions: HEK293T RXRa-UAS-bla, beta-lactamase ratio, antagonist mode; measured here: W530 green channel, cytotoxicity proxy;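 further: cells stimulated with 9-cis-retinoic acid as agonist; on the % scale 0 is the no-effect control and ±100 the full control effect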
Method in brief: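 Beta-lactamase reporter inhibition, read as CCF4 fluorescence ratio (ex 405, em 460/530 nm) after 2 h at RT. HEK293T UAS-bla cells, 2500/well, were stimulated with 9-cis-RA at 500 or 100 nM final alongside test compound for 18 h at 37 C.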

[16] = target: Thyroid hormone receptor beta (Homo sapiens) (UniProt P10828); assay: qHTS assay for small molecule antagonists of thyroid hormone receptor beta signaling (AID 588547; active means well fitted inhibition curve with a large enough effect in the signal ratio, with a control signal flat, not every such curve was filed as active; the % refers to the signal ratio;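 further: cells stimulated with 0.4 nM T3 agonist during compound exposure; series mostly up to about 77 µM; on the % scale 0 is the no-effect control and ±100 the full control effect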); conditions: TR-UAS-bla HEK293, beta-lactamase ratio, antagonist mode, 18 h
Method in brief: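 Inhibition of T3-driven (0.4nM final) beta-lactamase reporter activity was measured over 0.59 nM to 92 uM compound after 18 h at 37 C. The cells were GripTite HEK293 TR-UAS-bla in charcoal/dextran-stripped serum, with CCF4 ratio read-out and IC50 from Hill fits.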

[17] = target: Tumor necrosis factor (Homo sapiens) (UniProt P01375); assay: qHTS assay to identify small molecules that stimulate Tumor Necrosis Factor-alpha (TNF-alpha) secretion (AID 651757; active means well fitted curve in the direction sought with a large enough effect in the signal ratio; the % refers to the signal ratio; further: 0% is about no effect)
Tumor necrosis factor (Homo sapiens), sequence (P01375 whole entry, looked up): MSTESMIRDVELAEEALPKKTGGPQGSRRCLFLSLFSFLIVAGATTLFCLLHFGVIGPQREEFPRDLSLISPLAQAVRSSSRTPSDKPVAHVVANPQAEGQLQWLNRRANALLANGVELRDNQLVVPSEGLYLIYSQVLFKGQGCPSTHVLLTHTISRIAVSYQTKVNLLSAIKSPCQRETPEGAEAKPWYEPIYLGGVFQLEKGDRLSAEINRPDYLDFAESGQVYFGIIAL
Method in brief: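 Using 3000 THP-1 cells per well, compounds and controls were applied for 17 hrs at 37 C. Detection followed with two labeled anti-TNF-alpha antibodies (cryptate donor, XL665 acceptor) for 3 hr at room temperature, measured by TR-FRET.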

[18] = qHTS assay for environmental chemicals that activate the Aryl hydrocarbon Receptor (AhR) signaling pathway (AID 651777); conditions: 1A2-DRE human hepatoma cells, luciferase, 24 h; activation: stronger effect = higher value; further: nearly all actives have a fitted effect of over 15% in size; further: potency means the concentration at half of the fitted maximal effect; on activation: % of control where 0% means no effect
Method in brief: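 Concentration–response screening used 1,200 1A2-DRE cells per well, 24 hr compound exposure (37 C, 5% CO2), and One-Glo luminescence as the AhR-driven CYP1A2 reporter signal.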

[19] = target: Nuclear receptor ROR-gamma (Homo sapiens) (UniProt P51449); assay: qHTS assay for small molecule antagonists of the retinoid-related orphan receptor gamma (ROR-gamma) signaling pathway (AID 651802);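 further: CHO cells with doxycycline-induced ROR-gamma expression; luciferase reporter luminescence driven by ROR response element; series mostly up to about 92 µM; on the % scale 0 is the no-effect control and ±100 the full control effect; nearly all actives have a fitted effect of over 60% in size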
Nuclear receptor ROR-gamma (Homo sapiens), sequence (P51449 whole entry, looked up): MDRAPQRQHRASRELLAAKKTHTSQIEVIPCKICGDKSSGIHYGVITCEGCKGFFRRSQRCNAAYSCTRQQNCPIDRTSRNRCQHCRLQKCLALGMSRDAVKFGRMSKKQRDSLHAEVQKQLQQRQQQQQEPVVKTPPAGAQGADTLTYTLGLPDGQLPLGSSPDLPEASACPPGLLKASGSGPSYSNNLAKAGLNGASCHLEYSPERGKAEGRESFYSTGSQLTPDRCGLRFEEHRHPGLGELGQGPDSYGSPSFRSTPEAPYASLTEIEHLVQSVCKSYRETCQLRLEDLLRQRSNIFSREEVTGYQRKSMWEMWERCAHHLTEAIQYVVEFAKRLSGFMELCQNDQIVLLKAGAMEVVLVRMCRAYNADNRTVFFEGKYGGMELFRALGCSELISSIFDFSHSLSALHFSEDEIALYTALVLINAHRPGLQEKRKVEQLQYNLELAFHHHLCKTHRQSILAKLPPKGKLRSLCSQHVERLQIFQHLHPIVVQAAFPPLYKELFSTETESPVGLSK
Method in brief: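 Doxycycline-induced reporter activity in engineered CHO cells (TET-inducible ROR, RORE-LUC) was measured by luminescence after 16hr compound exposure at 37C.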

[20] = qHTS assay for small molecule antagonists of the retinoid-related orphan receptor gamma (ROR-gamma) signaling pathway - cell viability counter screen (AID 720652; active means well fitted curve in the direction sought with a large enough effect in the repeat runs; an effect the other way counts as inactive or inconclusive;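 further: CHO reporter cells with doxycycline-induced ROR-gamma expression; series mostly up to about 92 µM; compound exposure lasted 16 hr before ATP read; on the % scale 0 is the no-effect control and ±100 the full control effect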)
Method in brief: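 ATP-based viability readout in the ROR-gamma reporter CHO cells after 16 hr compound exposure under doxycycline induction.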

[O-][Br+2]([O-])O
inactive: Potency [1] | Potency [2] | Potency [3] | Potency [4] | Potency [5] | Potency [6] | Potency [7] | Potency [8] | Potency [9] | Potency [10] | outcome [11] | outcome [12] | Potency [13] | outcome [14] | activity change % (negative = inhibition) [16] 6.91% and -5.45% | outcome [17] | activation [18] 0.946% and -0.602% | Potency [19] | Potency [20]
-4.01% and -4.2%: max response [15]

CC(Cl)Cl
inactive: Potency [1] | Potency [2] | Potency [3] | Potency [4] | Potency [5] | Potency [6] | Potency [7] | Potency [8] | Potency [9] | Potency [10] | outcome [11] | outcome [12] | Potency [13] | activity change % (negative = inhibition) [16] -1.63% | outcome [17] | activation [18] -0.961% | Potency [19] | Potency [20]
-2.19%: max response [15]

Nc1ccccc1Cl
-3.04%: max response [15]
inactive: Potency [1] | Potency [2] | Potency [3] | Potency [4] | Potency [5] | Potency [6] | Potency [7] | Potency [8] | Potency [9] | Potency [10] | outcome [11] | outcome [12] | Potency [13] | outcome [14] | activity change % (negative = inhibition) [16] -4.52% | outcome [17] | activation [18] 0.951% | Potency [19]

CN=C=S
-16.3% and -0.556%: max response [15]
active: Potency [10] 20 µM
inactive: Potency [1] | Potency [2] | Potency [3] | Potency [4] | Potency [5] | Potency [6] | Potency [7] | Potency [8] | Potency [9] | outcome [11] | outcome [12] | Potency [13] | outcome [14] | activity change % (negative = inhibition) [16] -1.38% and -7.2% | outcome [17] | activation [18] 0.215% and 0.204% | Potency [19]

C=CCOC(=O)c1ccccc1N
-12.2%: max response [15]
inactive: Potency [1] | Potency [2] | Potency [3] | Potency [4] | Potency [5] | Potency [6] | Potency [7] | Potency [8] | Potency [9] | Potency [10] | outcome [11] | outcome [12] | Potency [13] | outcome [14] | activity change % (negative = inhibition) [16] -21.1% | outcome [17] | Potency [19] | Potency [20]

ClCBr
inactive: Potency [2] | Potency [8] | Potency [9] | Potency [10] | outcome [11] | outcome [12] | Potency [13] | outcome [14] | activity change % (negative = inhibition) [16] 5.81% | outcome [17] | activation [18] -0.711% | Potency [19] | Potency [20]
-9.96%: max response [15]

Brc1ccccc1
inactive: Potency [1] | Potency [2] | Potency [3] | Potency [4] | Potency [5] | Potency [6] | Potency [7] | Potency [8] | Potency [9] | Potency [10] | outcome [11] | outcome [12] | Potency [13] | outcome [14] | activity change % (negative = inhibition) [16] -13.6% and -17.2% | outcome [17] | activation [18] -1.29% and 1.99% | Potency [19] | Potency [20]
-12.3% and -4.99%: max response [15]

S=C=Nc1cccc2ccccc12
active: Potency [18] 50.1 µM
-0.704%: max response [15]
inactive: Potency [1] | Potency [2] | Potency [3] | Potency [4] | Potency [5] | Potency [6] | Potency [7] | Potency [8] | Potency [9] | Potency [10] | outcome [11] | outcome [12] | Potency [13] | outcome [14] | activity change % (negative = inhibition) [16] -1.91% | outcome [17] | Potency [19] | Potency [20]

O=C(Cl)C(Cl)(Cl)Cl
inactive: Potency [1] | Potency [2] | Potency [3] | Potency [4] | Potency [5] | Potency [6] | Potency [7] | Potency [8] | Potency [9] | Potency [10] | outcome [11] | outcome [12] | Potency [13] | outcome [14] | activity change % (negative = inhibition) [16] -5.79% | outcome [17] | activation [18] 0.0046% | Potency [19] | Potency [20]
2.3%: max response [15]

C=C(Cl)Cl
inactive: Potency [1] | Potency [2] | Potency [3] | Potency [4] | Potency [5] | Potency [6] | Potency [7] | Potency [8] | Potency [9] | Potency [10] | outcome [11] | outcome [12] | Potency [13] | outcome [14] | activity change % (negative = inhibition) [16] -6% | outcome [17] | Potency [19] | Potency [20]
-3.44%: max response [15]

Clc1ccc2ccccc2c1
inactive: Potency [1] | Potency [2] | Potency [3] | Potency [4] | Potency [5] | Potency [6] | Potency [7] | Potency [8] | Potency [9] | Potency [10] | outcome [11] | outcome [12] | Potency [13] | outcome [14] | activity change % (negative = inhibition) [16] -12% | outcome [17] | activation [18] 0.057% | Potency [19] | Potency [20]

C=CC(=C)C
inactive: Potency [1] | Potency [3] | Potency [4] | Potency [5] | Potency [6] | Potency [7] | Potency [8] | Potency [9] | Potency [10] | outcome [11] | outcome [12] | Potency [13] | outcome [14] | activity change % (negative = inhibition) [16] 3.52% | outcome [17] | activation [18] -0.578% | Potency [19] | Potency [20]
-1.77%: max response [15]
